From PubChem BioAssay (Tox21)
Where “and” joins values, the source holds several entries; their conditions need not be identical. Equal values may be shown once. Inconclusive results are not listed. Where a structure was tested more than once in an assay, its records may differ in their call. Calls of active or inactive are those of the source. Unless noted, the call rests on the fitted dose curve; in most records, active means well fitted curve in the direction sought with a large enough effect in the repeat runs; inconclusive means weak or mixed curves; inactive means no such curve, though single readings can be large; an effect the other way counts as inactive or inconclusive.

How the values were obtained:
[1] = qHTS assay to identify small molecule antagonists of the vitamin D receptor (VDR) signaling pathway - cell viability counter screen (AID 743225); further: nearly all actives have a fitted effect of over 50% in size; further: potency means the concentration at half of the fitted maximal effect; on viability change, negative = cytotoxic: on the % scale 0 is the no-effect control and ±100 the full control effect
Outline: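 Compounds were pinned onto VDR-bla HEK 293T cells together with 1-alpha,25-dihydroxyvitamin D3 at 3 nM final. After 16 h at 37C and 5% CO2 plus the reporter readout, cell viability was measured by CellTiter-Glo luminescence (30 min, room temperature).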

[2] = qHTS assay to identify small molecule agonists of the endoplasmic reticulum stress response signaling pathway - cell viability counter screen (AID 1159517; calls by dose curve; further: nearly all actives have a fitted effect of over 50% in size; further: potency means the concentration at half of the fitted maximal effect)
Outline: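 Cytotoxicity of test compounds toward ESRE-bla HeLa cells was assessed after 5 hr exposure. The luminescent CellTiter-Glo signal was measured 30 min after reagent addition.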

[3] = qHTS assay to identify small molecule antagonists of the retinoid-related orphan receptor gamma (ROR-gamma) signaling pathway - cell viability counter screen (AID 1159520); further: nearly all actives have a fitted effect of over 50% in size; further: potency means the concentration at half of the fitted maximal effect
Outline: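 Tet-on ROR gamma CHO cells (1,000/well) were plated 4 hr, given compounds in DMSO for 2 hr at 37 C, then induced with 1 uM final doxycycline for 16 hr. Viability was read as ATP by CellTiter-Glo luminescence after 30 min.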

[4] = target: Nuclear receptor ROR-gamma (Homo sapiens) (UniProt P51449); assay: qHTS assay to identify small molecule antagonists of the retinoid-related orphan receptor gamma (ROR-gamma) signaling pathway (AID 1159521; further: nearly all actives have a fitted effect of over 50% in size; further: potency means the concentration at half of the fitted maximal effect)
Outline: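 Test compounds were applied to Tet-on RORγ CHO cells 2 h ahead of doxycycline hyclate (1 uM final). Luciferase reporter activity was quantified by luminescence after 16 h at 37 C and 5% CO2.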

[5] = qHTS assay to identify small molecule agonists of the AP-1 signaling pathway - cell viability counter screen (AID 1159525; calls by dose curve; further: nearly all actives have a fitted effect of over 55% in size; further: potency means the concentration at half of the fitted maximal effect)
Outline: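 Each titration point was normalised to DMSO and tetra n-octyl ammonium bromide controls. The read was Cell Titer Glo luminescence after 30 min at RT, following 5 h compound exposure of ME-180 AP-1-bla cells at 37 °C.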

[6] = qHTS assay to identify small molecule agonists of the RXR signaling pathway - cell viability counter screen (AID 1159529); further: nearly all actives have a fitted effect of over 50% in size; further: potency means the concentration at half of the fitted maximal effect
Outline: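 Compounds dissolved in DMSO were pinned onto HEK 293T cells carrying a beta-lactamase reporter under RXR-alpha control and incubated 16 hr. Cytotoxicity was then quantified by CellTiter-Glo luminescence.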

[7] = qHTS assay to identify small molecule antagonists of the retinoid acid receptor (RAR) signaling pathway - cell viability counter screen (AID 1159551); further: nearly all actives have a fitted effect of over 35% in size; further: potency means the concentration at half of the fitted maximal effect
Outline: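 C3RL4 RARE-luciferase line; cpds + retinol 1 uM final, 6 h, 37 C/5% CO2; CellTiter-Glo ATP luminescence, 30 min RT.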

[8] = target: Retinoic acid receptor RXR-alpha (Homo sapiens) (UniProt P19793); assay: qHTS assay to identify small molecule agonists of the RXR signaling pathway (AID 1159527; calls by dose curve; further: on the % scale 0 is the no-effect control and ±100 the full control effect; nearly all actives have a fitted effect of over 35% in size)
Sequence of Retinoic acid receptor RXR-alpha (Homo sapiens) (P19793 whole entry, looked up): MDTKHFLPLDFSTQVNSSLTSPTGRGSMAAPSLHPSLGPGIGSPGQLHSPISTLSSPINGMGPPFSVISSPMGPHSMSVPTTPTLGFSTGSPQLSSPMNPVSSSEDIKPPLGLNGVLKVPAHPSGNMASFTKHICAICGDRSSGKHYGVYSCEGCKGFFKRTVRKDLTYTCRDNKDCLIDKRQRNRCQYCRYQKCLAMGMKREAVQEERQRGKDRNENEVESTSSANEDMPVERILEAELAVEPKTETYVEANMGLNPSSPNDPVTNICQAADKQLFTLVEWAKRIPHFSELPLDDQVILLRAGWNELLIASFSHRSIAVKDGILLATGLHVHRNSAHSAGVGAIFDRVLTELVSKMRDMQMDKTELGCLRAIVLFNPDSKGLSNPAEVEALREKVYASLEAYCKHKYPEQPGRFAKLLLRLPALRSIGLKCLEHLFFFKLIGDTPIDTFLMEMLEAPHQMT
Outline: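 Using 9-cis retinoic acid as the reference agonist, chemicals were tested in HEK 293T cells […] for 16 hr; substrate loading lasted 2 hr at room temperature.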

[9] = qHTS assay to identify small molecule agonists of the AP-1 signaling pathway (AID 1159526; calls by dose curve; further: on the % scale 0 is the no-effect control and ±100 the full control effect)

COc1cc(C(=O)NS(=O)(=O)c2ccccc2C)ccc1Cc1cn(C)c2ccc(NC(=O)OC3CCCC3)cc12
inactive: Potency [1] | Potency [2] | Potency [3] | Potency [4]

CSc1ccc2c(c1)N(CCC1CCCCN1C)c1ccccc1S2 (stereo not given)
active: Potency [1] 24.4 µM and 23.9 µM | Potency [2] 43.5 µM | Potency [6] 19.4 µM and 26.8 µM | Potency [7] 60.9 µM
48.4 µM (active) and inactive: Potency [3]
27.2 µM (active) and inactive: Potency [4]
43.5 µM (active) and inactive: Potency [5]

CCCCCCCOC(=O)c1ccc(O)cc1
active: Potency [1] 38.9 µM | Potency [2] 54.9 µM | Potency [5] 49 µM | Potency [6] 55 µM
inactive: Potency [3] | Potency [4] | Potency [8] | Potency [7]

CN1[C@@H]2CC[C@@H]1CC(OC(=O)C(CO)c1ccccc1)C2 (stereo not given in full)
inactive: Potency [2] | Potency [3] | Potency [5] | Potency [9] | Potency [8]

c1ccc(Sc2ccccc2)cc1
inactive: Potency [1] | Potency [3] | Potency [4] | Potency [5] | Potency [7]
active: Potency [2] 43.6 µM

O=C1c2c(O)ccc([N+](=O)[O-])c2C(=O)c2c([N+](=O)[O-])ccc(O)c21
active: Potency [1] 9.68 µM | Potency [2] 24.3 µM | Potency [3] 27.1 µM | Potency [4] 24.1 µM | Potency [5] 24.3 µM | Potency [6] 17.2 µM

CC=O
active: Potency [1] 57.5 µM | Potency [2] 16.2 µM | Potency [3] 63.9 µM | Potency [4] 2.02 µM | Potency [6] 14.4 µM

Clc1ccc(C(c2ccccc2Cl)C(Cl)Cl)cc1 (stereo not given)
inactive: Potency [1] | Potency [3] | Potency [4] | Potency [7]
active: Potency [2] 49 µM | Potency [5] 43.6 µM and 23.9 µM | Potency [6] 34.7 µM and 23.9 µM

CC1CCCNC1 (stereo not given)
inactive: Potency [1] | Potency [2] | Potency [3] | Potency [4] | Potency [5] | Potency [7]

CCC(C)c1cc([N+](=O)[O-])cc([N+](=O)[O-])c1OC(=O)OC(C)C (stereo not given)
active: Potency [1] 34.7 µM | Potency [2] 34.7 µM | Potency [3] 61.1 µM | Potency [4] 19.3 µM
inactive: Potency [5]

Cc1cc2c(C(C)C)c(O)c(O)c(C=O)c2c(O)c1-c1c(C)cc2c(C(C)C)c(O)c(O)c(C=O)c2c1O
active: Potency [1] 9.52 µM | Potency [2] 10.7 µM | Potency [3] 26.6 µM | Potency [4] 10.6 µM | Potency [6] 21.3 µM
inactive: Potency [5] | Potency [7]

N#CSCSc1nc2ccccc2s1
active: Potency [1] 15.5 µM | Potency [2] 12.3 µM | Potency [3] 4.33 µM | Potency [4] 13.7 µM | Potency [5] 43.6 µM | Potency [7] 61.1 µM

O=C(Nc1ccc(Cl)cc1)Nc1ccc(Cl)c(C(F)(F)F)c1
active: Potency [1] 12 µM | Potency [2] 21.3 µM | Potency [3] 23.7 µM | Potency [4] 7.5 µM | Potency [5] 16.9 µM | Potency [7] 29.8 µM

CCCCCCCCCC(=O)N(C)C
inactive: Potency [1] | Potency [2] | Potency [3] | Potency [4] | Potency [5] | Potency [9] | Potency [6] | Potency [7]

CCCCCCCCCCCCCC[n+]1ccccc1
active: Potency [1] 24.5 µM | Potency [2] 17.4 µM | Potency [3] 61.1 µM | Potency [4] 4.86 µM | Potency [5] 49 µM

CCN=c1cc2oc3cc(NCC)c(C)cc3c(-c3ccccc3C(=O)OCC)c-2cc1C
active: Potency [1] 48.8 µM and 24.5 µM | Potency [2] 24.5 µM and 38.9 µM | Potency [3] 27.2 µM and 24.3 µM | Potency [4] 3.84 µM and 6.86 µM

CCCCCCCCCCCCCCNCCO
active: Potency [2] 23.9 µM | Potency [3] 26.6 µM
inactive: Potency [1] | Potency [4] | Potency [5] | Potency [9] | Potency [8] | Potency [7]

C=C1C(C)(C)[C@@]2(Cl)C(Cl)[C@]1(Cl)C(Cl)(Cl)C2(Cl)Cl (stereo not given in full)
inactive: Potency [7]
active: Potency [2] 48.1 µM | Potency [3] 67.3 µM | Potency [4] 47.7 µM | Potency [5] 48.1 µM | Potency [6] 19.1 µM

C=C(c1ccc(C(=O)O)cc1)c1cc2c(cc1C)C(C)(C)CCC2(C)C
active: Potency [1] 21.3 µM | Potency [2] 24.5 µM and 19 µM | Potency [3] 30.6 µM | Potency [4] 24.3 µM and 23.7 µM | Potency [5] 30.9 µM | Potency [6] 49 µM and 23.9 µM | Potency [7] 61.1 µM

O=C1C=CC(=O)N1c1ccccc1
inactive: Potency [8]
active: Potency [1] 15.5 µM | Potency [2] 34.7 µM | Potency [3] 15.4 µM | Potency [4] 7.7 µM | Potency [5] 24.5 µM | Potency [6] 15.5 µM | Potency [7] 30.6 µM

COC(=O)NCCC[Si](OC)(OC)OC
active: Potency [4] 54.5 µM
inactive: Potency [1] | Potency [2] | Potency [3] | Potency [5] | Potency [7]

C/C=C/C(=O)Oc1c(CCCCCC(C)C)cc([N+](=O)[O-])cc1[N+](=O)[O-]
active: Potency [2] 21.9 µM | Potency [3] 19.3 µM | Potency [4] 6.11 µM
inactive: Potency [7]

CC(C)(C)CC(C)(C)c1ccccc1O
active: Potency [1] 22 µM | Potency [2] 49.2 µM | Potency [3] 61.4 µM | Potency [4] 68.9 µM | Potency [5] 43.9 µM | Potency [6] 39.1 µM

NC(=O)c1nc(-c2cccc(-c3cc(F)ccc3OCC(F)(F)C(F)(F)F)c2)n[nH]1
inactive: Potency [8]
active: Potency [2] 61.6 µM | Potency [4] 34.4 µM

S=C(SSSSSSC(=S)N1CCCCC1)N1CCCCC1
active: Potency [4] 0.239 µM | Potency [6] 0.606 µM
inactive: Potency [1] | Potency [2] | viability change, negative = cytotoxic [5] 2.16% [at 15.8 µM]

Oc1ccc(-c2ccccc2)c(Cl)c1
inactive: Potency [1] | Potency [2] | Potency [4] | Potency [8]

CN(C)c1ccc(N=NS(=O)(=O)O)cc1
inactive: Potency [2] | Potency [9] | Potency [7]
active: Potency [4] 4.33 µM

Cc1oc(-c2ccccc2)nc1CCOc1ccc(C[C@H](Nc2ccccc2C(=O)c2ccccc2)C(=O)O)cc1
inactive: Potency [7]
active: Potency [1] 19.5 µM | Potency [2] 54.9 µM | Potency [3] 61.1 µM

Cc1cc(Nc2ccc(O)cc2)ccc1N
inactive: Potency [1] | Potency [2] | Potency [5] | Potency [8]

C1CC(COCC2CO2)CCC1COCC1CO1 (stereo not given)
inactive: Potency [2] | Potency [3] | Potency [5] | Potency [6] | Potency [7]

CC(=O)Nc1ccc(O)cc1
inactive: Potency [1] | Potency [2] | Potency [3] | Potency [5] | Potency [6] | Potency [7]
